Measured values reported in PubChem BioAssay (NCI).
About 83,000 compounds went through this panel and 20% of them were active in at least one assay; those are over-represented in the sample as a whole.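 Assay: single dose, 48 h. Readout: percent growth (0 = no net growth; negative = cell death). Active: <10.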 Activity calls are given as the source filed them.

test system: HOP-92 NSCLC; assay: NCI-60 one-dose screen, 48 h (100 = growth as untreated, 0 = no growth, -100 = all killed); conditions: 10 µM unless noted

Row | Structure (SMILES) | growth
1 | COc1ccc(-c2cn(-c3cc(OC)c(OC)c(OC)c3)c(=O)n2C(C)=O)cc1 | 94.2% (inactive)
2 | O=C1NC(=O)c2c1c1c3ccccc3ccc1c1[nH]c3ccc(Br)cc3c21 | 7.3% (active)
3 | O=C(Cn1c2c(c3ccccc31)CCCC2)Nc1ccc(-c2nc3ccccc3s2)cc1 | 89.6% (inactive)
4 | COc1ccc(C/C(C)=C(/c2ccc(OCCN3CCCCC3)cc2)c2ccc(OC(=O)NCc3ccccc3)cc2)cc1 | -92.7% (active)
5 | CC(C)OC(=O)c1ccc2[nH]c(O)c(C(=Nc3ccc(N(C)C(=O)CN4CCN(C)CC4)cc3)c3ccccc3)c2c1 | 1.36% (active)
6 | COc1cc(N2C(=O)[C@H](O)C2c2ccc(SC)cc2)cc(OC)c1OC (stereo not given in full) | 26.1% (inactive)
7 | CCCCOC(=O)OCc1cc(=O)c(O)co1 | 107% (inactive)
8 | COc1ccc(C2=Nc3c/c(=C\c4c(O)[nH]c5ccc(Cl)cc45)ccc3=N2)cc1 | 52.8% (inactive)
9 | O=C(Nc1cccc([N+](=O)[O-])c1)c1cc2ccccc2cc1O | -9.02% (active)
10 | O=C(/C=C/c1cn(-c2ccccc2)nc1-c1ccc([N+](=O)[O-])cc1)c1ccc(Cl)cc1 | 58.5% (inactive)
11 | CC(C)CCC[C@@H](C)[C@H]1CC[C@H]2[C@@H]3CC=C4C[C@@H](C(C(=O)O)C(=O)O)CC[C@]4(C)[C@H]3CC[C@]12C | 8.17% (active)
12 | CN(C)CCNC(=O)c1cccc(-c2cnc3ccc(-c4ccc5c(c4)OCO5)nn23)c1 | 72.4% (inactive)
13 | N#Cc1c(-c2ccc(Cl)cc2)nc(SCC(=O)NC2=NN=C(c3ccccc3)CS2)[nH]c1=O | 58.2% (inactive)
14 | Cc1ccc2c3c(c(=O)[nH]c2c1)C1(C(C#N)=C(N)O3)c2cc(Br)ccc2-c2ccc(Br)cc21 | -10.8% (active)
15 | CCCCCCC1(C)NCCO1 (stereo not given) | 102% (inactive)
16 | COc1cc(CNS(=O)(=O)c2ccc(C)cc2)ccc1OCc1cn(-c2ccc(F)cc2)nn1 | 86.4% (inactive)
17 | Cc1cc(N)c2cc(NC(=O)/C=C\c3ccccc3Cl)ccc2n1 | -69.5% (active)
18 | CCOC(=O)C(=Cc1cccc(Br)c1)C(=O)OCC | 12.9% (inactive)
19 | COc1cc(NC(C)CCCNC(C)C)c2ncccc2c1OC (stereo not given) | 74.6% (inactive)
20 | COc1ccc2cc(-c3ccc(NC(C)=O)c(=O)o3)ccc2c1 | 97.8% (inactive)

Row | Structure (SMILES) | growth
21 | COc1cc(CNS(=O)(=O)c2ccc(C)cc2)ccc1OCc1cn(-c2ccc(Br)cc2)nn1 | 112% (inactive)
22 | O=S(=O)(NCCNc1cc(-c2c(-c3cccc(O)c3)nc3sccn23)ccn1)c1ccc(C(F)(F)F)cc1 | 61.9% (inactive)
23 | COc1ccc(/C=N/C2=C(C#N)C(c3cccc(Cl)c3)c3c(ccc4ccccc34)O2)cc1 (stereo not given) | 44.8% (inactive)
24 | N#CC1C=CN(CC(N)=O)c2ccc3cccnc3c21 (stereo not given) | 98.3% (inactive)
25 | COc1ccc2c(c1)[n+]([O-])c(C(=O)/C=C/C=C(\Cl)c1cc(OC)c(OC)c(OC)c1)c(C)[n+]2[O-] | 61.3% (inactive)
26 | O=S(=O)(Nc1ccc(Cl)cc1)c1ccc(-c2cnc(C3CC3)o2)cc1 | 41% (inactive)
27 | Cc1nc2c(=O)[nH]c(SCC(=O)Nc3cccc(F)c3)nc2[nH]c1=O | 99.9% (inactive)
28 | Nc1nc2c([nH]1)c1[nH]c3ccccc3c1c1[nH]c3ccccc3c21 | -2.6% (active)
29 | O=C(Cn1cc(CN2CCCCCC2)nn1)Nc1ccc2c(ccn2Cc2ccccc2)c1 | 64% (inactive)
30 | O=C(Nc1cc(Cl)ccc1O)c1ccc(Nc2ccnc(C(F)(F)F)c2)cc1 | 86% (inactive)
31 | COc1cccc(NC(=O)Cn2cc(CN3CCN(c4ccnc5cc(Cl)ccc45)CC3)nn2)c1 | 41.2% (inactive)
32 | CC(C)(C)n1cc(-c2ccnc(NCCNS(=O)(=O)c3cccc4ccccc34)c2)c(-c2cccc(F)c2)n1 | -19.3% (active)
33 | C/C(Nc1ccc(Cl)c(Cl)c1)=C1\CCOC1=O | 75.6% (inactive)
34 | Cc1c(-c2nc3ccc(F)cc3c(=O)[nH]2)c2ccccc2n1C | 60.5% (inactive)
35 | CC(C)n1cnc2c(=S)nc[nH]c21 | 103% (inactive)
36 | Oc1c(Cl)cc(Cl)c2ccc(Cn3cc(-c4cc(C(F)(F)F)cc(C(F)(F)F)c4)nn3)nc12 | 24.8% (inactive)
37 | COC(=O)c1c2c(c[n+]([O-])c1C)C(=O)C(NCc1ccccc1)=CC2=O | -29.7% (active)
38 | COc1ccc2[nH]cc(-c3nc(-c4cn(C)c5c(Cl)nccc45)cs3)c2c1 | 78.8% (inactive)
39 | Clc1ccc(CNc2c3ccccc3nc3ccccc23)cc1 | 25.5% (inactive)
40 | CCOC(=O)c1cc(-c2ccc([N+](=O)[O-])cc2)n(-c2ccc(C(=O)O)c(O)c2)c1C | 49.6% (inactive)
